20 compounds from PubChem BioAssay (EPA / NIEHS) can be followed below.

Inconclusive results are not listed. Calls of active or inactive are those of the source. How the source made its calls: active means hit-call score of the fitted dose curve at least 0.9, where 1 is the maximum; inconclusive means response in the unintended direction; inactive means score below 0.9.

The experiment is described as follows: CCTE_Deisenroth_AIME_384WELL_CTox_Inactive: Cytotoxicity Assessment (CTOX) in CCTE's 384-well Estrogen Receptor Transactivation Assay without AIME metabolic competence (metabolism negative), Deisenroth Lab (AID 2284039).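 Further: cell viability via live-cell protease substrate cleaved to fluorescent probe; cells exposed 24 h to medium preincubated 2 h with alginate-water beads without S9.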 On the procedure:
CCTE_Deisenroth_AIME_384WELL (AIME metabolism assay) is a cell-based, single-readout assay that uses VM7Luc4E2, a human mammary gland/breast cell line, with measurements taken at 24 hour after chemical dosing in a 384-well plate.CCTE_Deisenroth_AIME_384WELL_CTox_Inactive is one of four assay components measured or calculated from the CCTE_Deisenroth_AIME_384WELL assay. It is designed to make measurements of a protease substrate, a type of viability indicator, as detected with substrate cleavage to a fluorescent probe in living cells.CCTE_Deisenroth_AIME_384WELL_CTox_Inactive is a component of the CCTE_Deisenroth_AIME_384WELL assay that measures the effect of retroftting the VM7Luc ERTA assay with the Alginate Immobolization of Metabolic Enzymes (AIME) metabolism method. AIME is optimized to impart phase I hepatic metabolism using phenobarbital/beta-naphthoflavone induced hepatic S9 from male Sprague Dawley rats. Parent chemicals are incubated for 2 hours in the AIME assay prior to transfer to the VM7Luc ERTA assay plate. […] This endpoint evaluates cytotoxicity in metabolism negative mode. Using a type of flourescent probe in VM7Luc cells, loss-of-signal activity can be used to understand loss of viability. This assay endpoint, CCTE_Deisenroth_AIME_384WELL_CTox_Inactive, was analyzed with bidirectional fitting in the ERTA assay.
The AIME procedure consists of a preparative "pre-stamping" step using a barium chloride/poly-L-lysine (PLL) solution followed by "stamping" the lid in alginate-hepatic S9 (metabolism positive) or alginate-water (metabolism negative) to form microspheres. Once stamping is completed, the AIME lids are placed in duplicate microplates (metabolism positive or negative) containing chemical solutions and incubated for two hours to facilitate metabolic reactions. The conditioned medium, containing parent chemical or metabolites, is then transferred to the cell-based VM7Luc Estrogen Receptor Transactivation Assay (ERTA) for 24 hours. A typical experimental design tests a 10-point concentration series (0.002 - 200 uM) for 8 compounds (96-well format)1 or 32 compounds (384-well format)2 in single technical replicate. AIME assay controls include trans-stilbene (bioactivated control) and ethylparaben (bioinactivated control). ERTA assay plate controls include 17-beta estradiol (positive control) and DMSO (solvent control). Experiments typically comprise a minimum of four experimental replicates (n=4).
As to `CCCCC(CC)CCC(CC(C)C)OS(=O)(=O)O` (stereo not given), the compound was classed as inactive.

In the case of `O=C(C=Cc1ccccc1)OCc1ccccc1`, the outcome was inactive.

As for `O=S1(=O)OC(c2ccc(O)cc2)(c2ccc(O)cc2)c2ccccc21`, the compound was called inactive.

With `c1ccc2c(c1)ccc1cc3c(ccc4ccccc43)cc12`, the result was inactive.

For `CCCCCCCC[N+](C)(CCCCCCCC)CCCCCCCC`, the AC50 was 19.2 µM (active).

As to `CC1=NN(c2cc(S(=O)(=O)O)ccc2Cl)C(=O)C1N=Nc1ccccc1` (stereo not given), the outcome was inactive.

Take `O=C1C(N(CO)C(=O)NCO)N(CO)C(=O)N1CO` (stereo not given): the result was inactive.

`O=C(C(Cl)Cl)N1CCOC12CCCCC2`: the AC50 was 19.8 µM (active).

Take `C=C1C2CCC(C2)C1(C)C` (stereo not given): the outcome was inactive.

For `CC=C1CC2C=CC1C2` (stereo not given), the compound was classed as inactive.

As to `Oc1ccc(Cl)cc1Cc1cc(Cl)ccc1O`, the AC50 was 100 µM (active).

Consider `CCOC(=O)CC`, for which the compound was called inactive.

`C=CC(=O)NC(C)(C)CS(=O)(=O)O`: the result was inactive.

Regarding `CCCCC/C=C\CCC=O`, the call was inactive.

For `OC1CCCC1`, the result was inactive.

Turning to `NC(CO)(CO)CO`, the call was inactive.

Regarding `CN(C)c1ccc(C(=N)c2ccc(N(C)C)cc2)cc1`, the concentration at half-maximal activity (AC50) is 31.1 µM (active).

Take `O=c1cc(-c2ccccc2)oc2ccccc12`: the compound was classed as inactive.

For `CCCCCCCCCCOS(=O)(=O)O`, the AC50 was 19.8 µM (active).

As to `CCN(CCC#N)c1ccc(N=Nc2c(Cl)cc([N+](=O)[O-])cc2Cl)cc1`, the concentration at half-maximal activity (AC50) was 100 µM (active).
